This note sets out measurements from PubChem BioAssay (EPA / NIEHS).

Experiment [1] in a line: ACEA_ER_AUC_viability: ACEA Biosciences xCELLigence Real-Time Cell Analysis on Estrogen Receptor Agonism for Viability (AID 2283782).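 Note: hit means loss of impedance signal meaning reduced cell growth or viability.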 In short, it runs like this: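 Read-out: real-time electrical impedance (RT-CES) area under curve, loss of signal taken as reduced viability, normalized to DMSO baseline. T-47D cells, charcoal-stripped serum medium, compounds up to 100 uM final, continuous exposure, 80 h.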

Experiment [2] can be described thus: ACEA_AR_antagonist_AUC_viability: ACEA Biosciences xCELLigence Real-Time Cell Analysis on Androgen Receptor Antagonism for Viability (AID 2283776).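 Note: 22Rv1 human prostate cancer cells growing on impedance electrode plates; area under impedance growth curve at 80 h after dosing as viability; hits lower the growth signal relative to DMSO meaning cytotoxicity.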 The procedure, abridged:
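Viability endpoint from label-free cell-index monitoring: 22Rv1 cultures treated with an eight-point 1:4 dilution series starting at 100 uM final, AUC at 80 h fitted against DMSO.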

Experiment [3] addresses AR (gene 367) (UniProt P10275). The experiment in a line: ACEA_AR_agonist_80hr: ACEA Biosciences xCELLigence Real-Time Cell Analysis on Androgen Receptor Agonism for Proliferation (AID 2283783).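 Note: hits increase impedance growth signal above DMSO baseline.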 In short, it runs like this:
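Impedance (RT-CES) growth signal at 80 h post-dose; 22Rv1 cells, 8-pt 1:4 series, top 100 uM final, DMSO ≤0.5%; duplicate plates; gain-of-signal fit relative to DMSO baseline.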

In experiment [4] the target is AR (gene 367) (UniProt P10275). As to the kind of experiment: ACEA_AR_antagonist_80hr: ACEA Biosciences xCELLigence Real-Time Cell Analysis on Androgen Receptor Antagonism for Proliferation (AID 2283787).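 Note: 22Rv1 human prostate cancer cells with growth followed by electrical impedance; hits lower the impedance growth signal relative to DMSO.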 In short, it runs like this: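 Measures real-time proliferation of 22Rv1 prostate cancer cells by electrode impedance at 80 hours after dosing. Test articles ran at eight concentrations (1:4 steps, top 100 uM final) in biological duplicate.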

Records with an inconclusive call do not appear. Active and inactive are the calls of the source. Rule for the calls: active = hit-call score of the fitted dose curve at least 0.9, where 1 is the maximum; inconclusive = response in the unintended direction; inactive = score below 0.9.

Chain of AR (gene 367) (P10275 whole entry, looked up): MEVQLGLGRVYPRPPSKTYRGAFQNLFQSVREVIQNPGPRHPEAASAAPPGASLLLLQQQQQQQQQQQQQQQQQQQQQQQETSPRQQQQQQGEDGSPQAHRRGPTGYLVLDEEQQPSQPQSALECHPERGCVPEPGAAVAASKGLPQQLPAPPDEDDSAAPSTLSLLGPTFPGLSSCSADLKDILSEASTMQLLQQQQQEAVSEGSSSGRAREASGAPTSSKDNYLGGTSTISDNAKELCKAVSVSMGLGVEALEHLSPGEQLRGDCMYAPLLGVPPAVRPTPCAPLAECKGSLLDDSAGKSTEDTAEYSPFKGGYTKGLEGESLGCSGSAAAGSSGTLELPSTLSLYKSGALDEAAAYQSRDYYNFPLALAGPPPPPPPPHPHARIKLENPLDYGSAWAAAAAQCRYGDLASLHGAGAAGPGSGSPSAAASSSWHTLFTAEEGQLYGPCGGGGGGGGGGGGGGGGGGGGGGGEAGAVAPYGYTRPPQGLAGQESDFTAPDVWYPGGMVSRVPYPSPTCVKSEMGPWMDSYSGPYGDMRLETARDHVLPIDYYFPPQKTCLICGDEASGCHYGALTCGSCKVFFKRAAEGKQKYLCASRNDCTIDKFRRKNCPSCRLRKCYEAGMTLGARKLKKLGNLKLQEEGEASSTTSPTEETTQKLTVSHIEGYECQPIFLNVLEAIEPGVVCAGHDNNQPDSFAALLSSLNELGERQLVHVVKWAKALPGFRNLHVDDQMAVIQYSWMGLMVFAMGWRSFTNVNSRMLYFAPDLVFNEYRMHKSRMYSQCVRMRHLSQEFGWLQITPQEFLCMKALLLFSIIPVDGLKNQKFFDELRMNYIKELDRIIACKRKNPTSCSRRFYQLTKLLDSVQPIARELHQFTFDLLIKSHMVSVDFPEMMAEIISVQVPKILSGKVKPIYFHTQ

Turning to `COC(=O)C(F)(F)C(F)(F)OC(F)(C(F)(F)F)C(F)(F)OC(F)=C(F)F` (stereo unspecified), in experiment [1], the call was inactive.
Take `FC(F)(F)C(F)(C(F)(F)F)C(F)(F)C(F)(F)CC1CO1` (stereo unspecified): the compound was classed as inactive in experiment [1].
Regarding `c1cc2c3c(cccc3c1)CC2`, the result in experiment [2], in experiment [3] and in experiment [4] was inactive.
Regarding `Nc1ccc(Sc2ccc(N)cc2)cc1`, the outcome in experiment [1] was inactive.
In the case of `CCN(CC)c1ccccc1`, the outcome in experiment [2], in experiment [3] and in experiment [4] was inactive.
In general, AC50 refers to the concentration giving half of the maximal activity seen. Consider `[N-]=[N+]=[N-]`, for which the AC50 in experiment [2] and in experiment [4] was 50 µM (active) throughout.
In the case of `CCOP(=O)(O)C(N)=O`, the outcome in experiment [1] was inactive.
For the compound `CCNc1nc(Cl)nc(NC(C)(C)C)n1`, the compound was classed as inactive in experiment [2], in experiment [3] and in experiment [4].
`Oc1ccc(I)cc1`: in experiment [1], the AC50 is 73.7 µM (active).
